Consider 6 molecules from PubChem BioAssay (EPA / NIEHS).

The target in test [1] is Paired box protein Pax-6 (Homo sapiens) (UniProt P26367). Kind of test: ATG_Pax6_CIS: Attagene CIS-FACTORIAL HepG2 Assay for human Paired Box 6 (PAX6) (AID 2282956). The conditions noted are these: HepG2 CIS-FACTORIAL PAX6 reporter transcription, RNA readout; actives raise or lower the signal. A digest of the protocol: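 After twenty-four hours of chemical exposure, transfected HepG2 cells are harvested for RNA. Cis-promoter reporter transcripts are amplified, fluorescently labelled and sized by capillary electrophoresis, with gain and loss of signal scored against DMSO.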

The nature of test [2]: ATG_PXRE_CIS: Attagene CIS-FACTORIAL HepG2 Assay for human Pregnane X Receptor Element (PXRE) (AID 2282957). The following applies: HepG2 Attagene CIS-FACTORIAL PXRE reporter, mRNA; actives raise or lower the signal. A digest of the protocol: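 Transfect HepG2 with MRTUs (cis promoter elements); dose chemical, incubate 24 h; isolate RNA, RT with oligo(dT), PCR, 6-FAM label, HpaI cut, CE. Gain/loss fit vs DMSO.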

Test [3] can be described thus: ATG_Sox_CIS: Attagene CIS-FACTORIAL HepG2 Assay for human SRY-box transcription factor (SOX) (AID 2282960). The conditions noted are these: HepG2 Attagene cis-factorial SOX reporter, mRNA; actives raise or lower the signal. A digest of the protocol:
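Endogenous factor activity in human liver HepG2 cells carrying transfected cis-regulated reporter units. RNA taken 24 h post-dose, reverse-transcribed, PCR-amplified and sized by capillary electrophoresis. Gain or loss of signal fitted relative to DMSO.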

Test [4] deals with Transcription factor Sp1 (Homo sapiens) (UniProt P08047). Nature of the test: ATG_Sp1_CIS: Attagene CIS-FACTORIAL HepG2 Assay for human Specificity Protein 1 (Sp1) (AID 2282961). The conditions noted are these: HepG2 Sp1 cis-reporter transcription, actives raise or lower the signal. In short, it runs like this:
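Transient MRTU-transfected HepG2, 24 h compound exposure. Total RNA → oligo(dT) RT → PCR of reporter → 6-FAM primer extension → HpaI digest → CE. Endpoint fitted both directions vs DMSO.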

Test [5] is described as follows: ATG_SREBP_CIS: Attagene CIS-FACTORIAL HepG2 Assay for human Sterol Regulatory Element Binding (SREBP) (AID 2282962). The conditions noted are these: HepG2 Attagene cis-factorial SREBP reporter, mRNA; actives raise or lower the signal. A digest of the protocol:
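Twenty-four hours after chemical dosing of transfected HepG2 cultures, reporter RNA was converted to cDNA, amplified, end-labelled with 6-FAM and resolved by capillary electrophoresis. Responses were fitted relative to DMSO.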

Test [6] deals with Signal transducer and activator of transcription 3 (Homo sapiens) (UniProt P40763). Nature of the test: ATG_STAT3_CIS: Attagene CIS-FACTORIAL HepG2 Assay for human Signal Transducer and Activator of Transcription 3 (STAT3) (AID 2282963). The conditions noted are these: HepG2, Attagene cis-factorial STAT3 reporter transcription; actives raise or lower the signal. In short, it runs like this: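 After a 24 h compound incubation, total RNA from MRTU-transfected HepG2 cells was converted to cDNA and reporter sequences PCR-amplified, labelled and profiled by capillary electrophoresis. Gain and loss of signal were referenced to DMSO.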

The nature of test [7]: ATG_TA_CIS: Attagene CIS-FACTORIAL HepG2 Assay for human TA Basal Promoter (AID 2282964). The following applies: HepG2 Attagene CIS-factorial TA basal promoter reporter; actives raise or lower the signal. In short, it runs like this: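 Read-out: fluorescent reporter-transcript fragments resolved by capillary electrophoresis after RT-PCR and HpaI digestion. Source: HepG2 cells carrying transiently transfected multi-reporter cis constructs, treated 24 h. Endpoint fitted bidirectionally relative to DMSO.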

Test [8] can be described thus: ATG_TCF_b_cat_CIS: Attagene CIS-FACTORIAL HepG2 Assay for human T-Cell-Factor with beta-catenin (TCF/b-cat) (AID 2282965). The conditions noted are these: HepG2 TCF/beta-catenin cis-reporter transcription, actives raise or lower the signal. A digest of the protocol: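 Endogenous transcription factor activity is captured through cis-promoter reporter constructs transiently introduced into human HepG2 liver cells. Induced reporter mRNA is measured after 24 h and fitted bidirectionally relative to DMSO.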

A short description of test [9]: ATG_TAL_CIS: Attagene CIS-FACTORIAL HepG2 Assay for human TAL Basal Promoter (AID 2282966).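 Also: background control endpoint measuring basal TAL promoter reporter mRNA not a specific factor.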 The following applies: HepG2 Attagene cis-factorial TAL promoter reporter; actives raise or lower the signal. In short, it runs like this: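 Fluorescence of labelled reporter cDNA fragments, resolved by capillary electrophoresis, gave the readout. Human HepG2 liver cells carried transiently transfected cis-element reporter units and were treated for 24 hours; activity was fitted bidirectionally against DMSO.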

A short description of test [10]: ATG_TGFb_CIS: Attagene CIS-FACTORIAL HepG2 Assay for human Transforming Growth Factor (TGF) (AID 2282967). The conditions noted are these: HepG2 Attagene CIS TGFb reporter, mRNA transcription; actives raise or lower the signal. A digest of the protocol: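 Transient MRTU transfection of HepG2 (FuGene 6). Dose 24 h. TriZol RNA, oligo(dT) RT, PCR, 6-FAM primer extension, HpaI cut, CE. Bidirectional fit, DMSO = baseline.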

The nature of test [11]: ATG_VDRE_CIS: Attagene CIS-FACTORIAL HepG2 Assay for human Vitamin D Receptor Element (VDRE) (AID 2282968). The following applies: HepG2 VDRE cis-reporter transcription, actives raise or lower the signal. A digest of the protocol:
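In transiently transfected HepG2 liver cells, gain or loss of reporter mRNA after 24 h exposure is scored relative to DMSO, using fluorescence detection by capillary electrophoresis of RT-PCR products.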

The target of test [12] is Estrogen receptor (Homo sapiens) (UniProt P03372). Nature of the test: ATG_ERa_TRANS: Attagene TRANS-FACTORIAL HepG2 Assay for human Estrogen Receptor alpha (ERa) (AID 2282970; active = hit-call score of the fitted dose curve at least 0.9, where 1 is the maximum). The conditions noted are these: HepG2 Attagene TRANS ERa GAL4 reporter, mRNA. A digest of the protocol:
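Human liver HepG2, transient transfection of multiple GAL4-UAS reporter units; TRANS format (exogenous NR-Gal4 chimera). 24 h dosing. Readout: reporter mRNA, RT-PCR, 6-FAM primer extension, HpaI digest, capillary electrophoresis. Positive direction vs DMSO.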

Test [13] addresses X-box-binding protein 1 (Homo sapiens) (UniProt P17861). Nature of the test: ATG_Xbp1_CIS: Attagene CIS-FACTORIAL HepG2 Assay for human X-box Binding Protein 1 (XBP1) (AID 2282972). The conditions noted are these: HepG2 XBP1 cis-element reporter, Attagene multiplex; actives raise or lower the signal. A digest of the protocol:
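After a 24-hour chemical exposure of HepG2 cells carrying cis-regulated reporters, reporter mRNA levels are assessed. Quantification uses RT-PCR, 6-FAM labelling and capillary electrophoresis. Gain- or loss-of-signal is fitted against DMSO.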

The nature of test [14]: ATG_RORE_CIS: Attagene CIS-FACTORIAL HepG2 Assay for human RAR-related Orphan Receptor Element (RORE) (AID 2282959). The conditions noted are these: HepG2 Attagene cis-factorial RORE reporter, mRNA; actives raise or lower the signal. In short, it runs like this: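 Transient MRTU transfection of human HepG2 liver cells (FuGene 6); 24 h compound exposure; TriZol RNA, oligo(dT) RT, PCR, FAM labeling, HpaI cut, CE fragment analysis. DMSO = negative control/baseline.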

Test [15] is described as follows: ATG_GAL4_TRANS: Attagene TRANS-FACTORIAL HepG2 Assay for GAL4 (Internal Marker) (AID 2282976; active = hit-call score of the fitted dose curve at least 0.9, where 1 is the maximum). The conditions noted are these: HepG2 Attagene TRANS GAL4 internal marker reporter. In short, it runs like this:
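First, HepG2 cells were transfected with reporter units under GAL4-UAS control. Next, they were treated with chemical for 24 h. Finally, RNA was reverse-transcribed, PCR-amplified, FAM-labelled and resolved by capillary electrophoresis, with induction scored against DMSO.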

The target in test [16] is Estrogen-related receptor gamma (Homo sapiens) (UniProt P62508). Nature of the test: ATG_ERRg_TRANS: Attagene TRANS-FACTORIAL HepG2 Assay for human Estrogen-Related Receptor gamma (ERRg) (AID 2282977; active = hit-call score of the fitted dose curve at least 0.9, where 1 is the maximum;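 also: hits increase reporter signal over DMSO so potencies reflect activators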). The following applies: HepG2 Attagene TRANS reporter, ERRg transactivation. A digest of the protocol: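 Transient HepG2 transfectants, 24 h compound exposure, GAL4-UAS reporter mRNA by RT-PCR/6-FAM labelling/capillary electrophoresis; positive direction vs DMSO.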

A short description of test [17]: ATG_M_19_TRANS: Attagene TRANS-FACTORIAL HepG2 Assay for M19 Transcription Factor (Internal Marker) (AID 2282974; active = hit-call score of the fitted dose curve at least 0.9, where 1 is the maximum). The conditions noted are these: HepG2 Attagene TRANS-FACTORIAL M19 internal marker reporter. In short, it runs like this:
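Fluorescence of 6-FAM-labelled reporter cDNA fragments, separated by capillary electrophoresis, served as the readout. These derived from HepG2 cells carrying transfected GAL4-UAS reporter units after 24 h dosing, with DMSO as negative control.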

Test [18] can be described thus: ATG_PPRE_CIS: Attagene CIS-FACTORIAL HepG2 Assay for human Peroxisome Proliferator-activated Response Element (PPRE) (AID 2282958). The following applies: HepG2 PPRE cis-element reporter, Attagene transcription factor profiling; actives raise or lower the signal. In short, it runs like this:
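HepG2, transient MRTU transfection (cis promoter elements, endogenous TFs). 24 h dosing. RNA → oligo(dT) RT → PCR → 6-FAM primer extension → HpaI digest → CE. Bidirectional fit vs DMSO.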

Each structure is given as a SMILES string. Where “and” joins values, the source holds several entries; their conditions need not be identical. Equal entries are not always repeated. Results filed as inconclusive are left out. Calls of active or inactive are those of the source. The calls were made as follows, unless noted: active = hit-call score of the fitted dose curve at least 0.9, where 1 is the maximum; inactive = score below 0.9.

One may read the AC50 as the concentration at which the activity in the assay is half-maximal.

Estrogen receptor (Homo sapiens), sequence (P03372 whole entry, looked up, the tested form may be a part): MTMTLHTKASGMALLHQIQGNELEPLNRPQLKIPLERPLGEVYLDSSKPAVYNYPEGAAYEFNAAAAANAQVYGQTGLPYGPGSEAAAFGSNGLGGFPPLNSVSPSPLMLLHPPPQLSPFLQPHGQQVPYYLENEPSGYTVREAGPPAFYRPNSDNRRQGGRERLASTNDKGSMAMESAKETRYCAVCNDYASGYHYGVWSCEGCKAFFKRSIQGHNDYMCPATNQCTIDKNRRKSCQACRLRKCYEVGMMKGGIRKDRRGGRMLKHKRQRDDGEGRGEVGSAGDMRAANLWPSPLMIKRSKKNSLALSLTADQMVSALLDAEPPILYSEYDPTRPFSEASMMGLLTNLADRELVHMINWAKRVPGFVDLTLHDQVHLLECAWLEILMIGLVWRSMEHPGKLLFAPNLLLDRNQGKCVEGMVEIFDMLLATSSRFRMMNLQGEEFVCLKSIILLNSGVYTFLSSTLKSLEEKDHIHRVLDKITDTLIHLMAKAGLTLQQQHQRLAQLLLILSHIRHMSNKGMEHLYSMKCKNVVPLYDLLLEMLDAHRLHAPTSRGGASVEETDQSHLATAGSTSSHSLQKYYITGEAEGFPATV
Paired box protein Pax-6 (Homo sapiens), sequence (P26367 whole entry, looked up): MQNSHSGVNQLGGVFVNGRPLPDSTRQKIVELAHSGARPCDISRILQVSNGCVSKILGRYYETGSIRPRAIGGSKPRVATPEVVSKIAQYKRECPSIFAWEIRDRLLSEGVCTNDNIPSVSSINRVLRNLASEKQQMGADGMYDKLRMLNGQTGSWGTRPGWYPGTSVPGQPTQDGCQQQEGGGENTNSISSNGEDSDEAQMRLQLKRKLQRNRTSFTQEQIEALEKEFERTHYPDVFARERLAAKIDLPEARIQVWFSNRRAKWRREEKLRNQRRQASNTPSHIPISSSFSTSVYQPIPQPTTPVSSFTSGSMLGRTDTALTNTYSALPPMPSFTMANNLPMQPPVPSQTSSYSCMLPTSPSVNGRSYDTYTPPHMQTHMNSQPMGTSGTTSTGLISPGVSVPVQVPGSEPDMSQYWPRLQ
X-box-binding protein 1 (Homo sapiens), sequence (P17861 whole entry, looked up): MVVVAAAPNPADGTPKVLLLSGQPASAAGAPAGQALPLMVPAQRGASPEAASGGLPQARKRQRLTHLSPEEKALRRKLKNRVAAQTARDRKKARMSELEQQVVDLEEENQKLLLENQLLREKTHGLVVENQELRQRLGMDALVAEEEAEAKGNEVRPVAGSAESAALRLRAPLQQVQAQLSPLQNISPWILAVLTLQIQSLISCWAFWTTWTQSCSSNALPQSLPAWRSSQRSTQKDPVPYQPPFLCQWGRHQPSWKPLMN
Signal transducer and activator of transcription 3 (Homo sapiens), sequence (P40763 whole entry, looked up): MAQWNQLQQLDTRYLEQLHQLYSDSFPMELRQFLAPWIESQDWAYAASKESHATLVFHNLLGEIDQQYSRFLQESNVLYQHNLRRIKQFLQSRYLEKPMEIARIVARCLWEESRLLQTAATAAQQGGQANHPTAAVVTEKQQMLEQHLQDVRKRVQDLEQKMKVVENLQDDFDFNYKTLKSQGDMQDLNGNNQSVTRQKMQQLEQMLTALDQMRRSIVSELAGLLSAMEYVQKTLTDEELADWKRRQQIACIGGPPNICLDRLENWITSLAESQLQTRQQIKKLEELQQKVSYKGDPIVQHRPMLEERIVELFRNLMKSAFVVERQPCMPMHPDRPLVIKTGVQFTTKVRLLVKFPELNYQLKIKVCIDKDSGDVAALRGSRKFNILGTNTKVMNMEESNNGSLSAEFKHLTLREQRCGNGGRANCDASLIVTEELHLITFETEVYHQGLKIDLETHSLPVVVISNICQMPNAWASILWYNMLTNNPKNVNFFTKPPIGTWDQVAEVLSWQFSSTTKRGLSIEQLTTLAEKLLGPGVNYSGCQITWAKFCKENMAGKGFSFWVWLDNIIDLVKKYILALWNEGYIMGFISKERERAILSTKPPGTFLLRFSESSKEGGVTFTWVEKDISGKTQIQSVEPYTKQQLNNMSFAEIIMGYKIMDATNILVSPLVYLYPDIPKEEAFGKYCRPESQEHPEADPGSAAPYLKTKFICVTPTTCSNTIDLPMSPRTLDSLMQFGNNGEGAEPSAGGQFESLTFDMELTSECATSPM
Transcription factor Sp1 (Homo sapiens), sequence (P08047 whole entry, looked up): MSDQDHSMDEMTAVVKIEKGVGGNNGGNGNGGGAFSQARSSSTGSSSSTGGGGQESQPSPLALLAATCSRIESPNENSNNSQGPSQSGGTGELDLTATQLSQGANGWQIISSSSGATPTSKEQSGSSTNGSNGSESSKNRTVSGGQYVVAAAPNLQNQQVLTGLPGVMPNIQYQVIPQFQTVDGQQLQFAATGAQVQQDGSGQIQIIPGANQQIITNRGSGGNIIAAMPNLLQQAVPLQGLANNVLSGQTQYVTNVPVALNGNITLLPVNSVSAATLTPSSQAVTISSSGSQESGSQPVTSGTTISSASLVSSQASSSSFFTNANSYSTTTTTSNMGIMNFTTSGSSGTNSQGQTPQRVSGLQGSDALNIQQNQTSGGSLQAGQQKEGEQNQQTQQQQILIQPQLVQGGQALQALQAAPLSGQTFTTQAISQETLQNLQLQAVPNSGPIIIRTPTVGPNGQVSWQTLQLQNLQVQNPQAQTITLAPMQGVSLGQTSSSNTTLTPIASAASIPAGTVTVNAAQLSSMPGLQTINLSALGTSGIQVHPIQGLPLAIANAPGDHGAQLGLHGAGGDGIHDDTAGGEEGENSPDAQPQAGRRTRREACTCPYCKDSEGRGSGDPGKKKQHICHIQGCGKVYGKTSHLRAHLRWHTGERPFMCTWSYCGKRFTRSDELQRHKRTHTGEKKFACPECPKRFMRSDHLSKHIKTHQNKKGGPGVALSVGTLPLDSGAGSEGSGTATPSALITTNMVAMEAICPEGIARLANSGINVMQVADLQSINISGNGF
Estrogen-related receptor gamma (Homo sapiens), sequence (P62508 whole entry, looked up, the tested form may be a part): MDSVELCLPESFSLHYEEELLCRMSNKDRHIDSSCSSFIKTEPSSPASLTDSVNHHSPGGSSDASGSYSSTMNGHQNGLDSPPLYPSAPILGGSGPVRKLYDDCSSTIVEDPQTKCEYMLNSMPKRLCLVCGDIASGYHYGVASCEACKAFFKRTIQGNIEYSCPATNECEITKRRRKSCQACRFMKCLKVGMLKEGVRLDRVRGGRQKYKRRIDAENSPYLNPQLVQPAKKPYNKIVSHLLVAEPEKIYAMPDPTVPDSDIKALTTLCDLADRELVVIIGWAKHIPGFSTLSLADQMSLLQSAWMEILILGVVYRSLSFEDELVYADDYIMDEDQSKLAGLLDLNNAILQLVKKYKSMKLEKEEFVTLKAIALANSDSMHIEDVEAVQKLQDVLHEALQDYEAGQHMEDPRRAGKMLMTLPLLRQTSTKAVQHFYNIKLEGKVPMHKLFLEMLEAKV

In the case of `Cc1occc1C(=O)Nc1ccc(C(=O)N2CCC(F)(F)/C(=C\C(=O)N3CCC(N4CCCCC4)CC3)c3ccccc32)cc1`, the AC50 in [1] is 34.5 µM (active); in [2] it was 8.38 µM (active); in [3], 42.3 µM (active); in test [4] it was 56 µM (active); in test [6], 62.6 µM (active); in test [8], 26.5 µM (active). The AC50 in [10] was 49.8 µM (active); in test [11] it was 34.5 µM (active); in [13], 51.2 µM (active). Also, the molecule was classed as inactive in test [5], in test [7], in test [9] and in [12].
Regarding `Clc1ccccc1C(c1ccccc1)(c1ccccc1)n1ccnc1`, the concentration at half-maximal activity (AC50) in [1] was 11.1 µM (active); in test [2], 0.589 µM (active); in test [14], 11.1 µM (active); in test [3], 11.1 µM (active); in [5], 3 µM (active); in [7], 11.1 µM (active). For the same molecule, the AC50 in test [11] is 4.84 µM (active); in test [13] it was 11.1 µM (active). In addition, the outcome in test [4], in [6], in test [8], in test [9], in test [10] and in test [12] was inactive. The molecule was called inactive in [15] and in [16].
Regarding `Oc1ccc2ccccc2c1`, the result in test [1], in test [2], in test [14], in test [3], in test [4] and in test [5] was inactive. Further, the molecule was classed as inactive in test [6], in test [7], in test [9], in [10], in test [11] and in [13]. Also, the outcome in test [17] was inactive. Besides, in test [8], the AC50 is 77.3 µM (active) and 100 µM (active).
For `CN(C)C(=O)C1(N2CCCCC2)CCN(CC[C@@]2(c3ccc(Cl)c(Cl)c3)CN(C(=O)c3ccccc3)CCO2)CC1`, the outcome in test [1], in [18], in test [14], in [3], in test [4] and in [6] was inactive. The molecule was called inactive in test [7], in [9], in test [10], in [11], in [12] and in test [13]. Also, the outcome in test [16] was inactive. Besides, the AC50 is 0.17 µM (active) in [2], 0.436 µM (active) in test [5] and 0.98 µM (active) in test [8].
`Cc1ncc(CO)c(CO)c1O`: the outcome in test [1], in [2], in test [18], in test [14], in [3] and in [4] was inactive. Also, the call in [5], in test [6], in [7], in test [8], in test [9] and in test [10] was inactive. For the same molecule, the result in [11], in test [13], in [17] and in [15] was inactive.
Regarding `Cc1oc2c(NC(=O)c3c(Cl)cccc3Cl)cccc2c1C(C)(C)O`, the AC50 in test [1] is 85.7 µM (active); in test [2], 0.116 µM (active); in [18], 71.8 µM (active); in test [14] it was 31.6 µM (active); in test [5], 6.28 µM (active); in test [7], 41.5 µM (active). Moreover, the concentration at half-maximal activity (AC50) was 25.4 µM (active) in test [8], 33.1 µM (active) in test [9] and 4.01 µM (active) in test [11]. Further, the molecule was classed as inactive in test [3], in test [4], in test [6], in test [10], in test [13] and in [17].
